Records with an inconclusive call do not appear. Activity calls are given as the source filed them. The call rests on the fitted dose curve; in most records, active means well fitted cell-killing curve with a large enough effect; inconclusive means small, poorly fitted or top-dose-only effect, or effect the other way; inactive means no such curve, though single readings can be large or run the other way.
System: SKOV3
Test: Confirmatory qHTS for gynecologic anti-cancer compounds from libraries of approved drugs and bioactive compounds; further: nearly all actives have a fitted effect of over 55% in size
Settings: gynecologic cancer cell panel viability, ATPlite luminescence, 48 h; series mostly up to 57.6 µM
Summary of the method: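 Seeding 1,000 cells per well preceded overnight (16 h) attachment, after which 48 h drug treatment across 57.5 uM–0.977 nM (11 points) was applied. Remaining cellular ATP, detected by ATPlite luminescence, defined IC50.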
On the % scale 0 is the no-effect control and ±100 the full control effect; potency means the concentration at half of the fitted maximal effect.

Row | SMILES | Potency | activity change, negative = viability loss
1 | Cc1nc(N)ncc1-c1nc(N2CCOCC2)c2sc(C(C)(C)O)cc2n1 | 0.432 µM (active) | –
2 | Nc1ccccc1NC(=O)c1ccc(CNc2nccc(-c3cccnc3)n2)cc1 | 0.432 µM (active) | –
3 | O=C(Nc1cn[nH]c1-c1nc2ccc(CN3CCOCC3)cc2[nH]1)NC1CC1 | 7.69 µM (active) | –
4 | Cc1cnc(CNC(=O)c2c(=O)c3ccc(N4CCCN(C)CC4)nc3n3c2sc2ccccc23)cn1 | – | 5.48% [at 10.7 µM] (inactive)
5 | COc1cccc2c1C(=O)c1c(O)c3c(c(O)c1C2=O)C[C@@](O)(C(=O)CO)C[C@@H]3O[C@H]1C[C@H](N)[C@H](O[C@@H]2CCCCO2)[C@H](C)O1 | 0.685 µM (active) | –
6 | CCc1c2c(nc3ccc(O)cc13)-c1cc3c(c(=O)n1C2)COC(=O)[C@]3(O)CC | 0.0243 µM (active) | –
7 | CC(C)CC(=O)Nc1n[nH]c2c1CN(C(=O)C1CCN(C)CC1)C2(C)C | inactive | –
8 | CC(C)(C(=O)NCC(F)(F)C(F)(F)F)C(=O)NC1C(=O)Nc2ccccc2-c2ccccc21 (configuration not stated) | inactive | –
9 | O=C(/C=C/c1cccc(S(=O)(=O)Nc2ccccc2)c1)NO | 1.88 µM (active) | –
10 | CC[C@H](CC#N)OC(=O)N[C@@H](C)c1cccc(NC(=O)Nc2ccc(-c3cnco3)c(OC)c2)c1 | inactive | –
11 | CC(Oc1ccc2[nH]nc(/C=C/c3cnn(CCO)c3)c2c1)c1c(Cl)cncc1Cl (configuration not stated) | 3.06 µM (active) | –
12 | CCS(=O)(=O)N1CCN(c2ccc(Nc3ncc(C(N)=O)c(NC4CC4)n3)cc2)CC1 | 15.3 µM (active) | –
13 | O=c1[nH]c(=O)n([C@H]2C[C@H](O)[C@@H](CO)O2)cc1F | inactive | –
14 | O=C(O)C1(Cc2cccc(Nc3nccs3)n2)CCC(Oc2cccc(Cl)c2F)CC1 (configuration not stated) | inactive | –
15 | CCN(CC)CCNC(=O)c1c(C)[nH]c(/C=C2\C(=O)Nc3ccc(F)cc32)c1C | 15.8 µM (active) | –
16 | Cc1cnc(Nc2ccc(F)cc2Cl)nc1-c1c[nH]c(C(=O)NC(CO)c2cccc(Cl)c2)c1 (configuration not stated) | inactive | –

Row | SMILES | Potency | activity change, negative = viability loss
17 | CNC(=O)c1ccccc1Sc1ccc2c(/C=C/c3ccccn3)n[nH]c2c1 | 19.3 µM (active) | –
18 | Cc1cc(Nc2nc(N[C@@H](C)c3ccc(F)cc3)c(C#N)cc2F)n[nH]1 | 7.69 µM (active) | –
19 | NS(=O)(=O)OC[C@@H]1C[C@@H](n2ccc3c(N[C@H]4CCc5ccccc54)ncnc32)C[C@@H]1O | inactive | –
20 | CN1CCN(CCOc2cc(OC3CCOCC3)c3c(Nc4c(Cl)ccc5c4OCO5)ncnc3c2)CC1 | inactive | –
21 | CC(C)n1c(/C=C/[C@@H](O)C[C@@H](O)CC(=O)O)c(-c2ccc(F)cc2)c2ccccc21 | 1.72 µM (active) | –
22 | N#CC1(c2cccc(C(=O)Nc3cc(Oc4ccc5nc(NC(=O)C6CC6)sc5n4)ccc3F)c2Cl)CC1 | 17.2 µM (active) | –
23 | Cc1nc(NC(=O)N2CCCC2C(N)=O)sc1-c1ccnc(C(C)(C)C(F)(F)F)c1 (configuration not stated) | 0.685 µM (active) | –
24 | CCN1CCN(Cc2ccc(-c3cc4c(NC(C)c5ccccc5)ncnc4[nH]3)cc2)CC1 (configuration not stated) | 17.2 µM (active) | –
25 | Cc1cc(C(=O)N2CCN(c3cccc(Cl)c3)CC2)n(-c2ccccc2)n1 | 0.544 µM (active) | –
26 | COc1cc2c(Nc3ccc(NC(=O)c4ccccc4)cc3)ncnc2cc1OCCCN1CCOCC1 | inactive | –
27 | CCCCN(CCCC)C(=O)CN1C[C@H](c2ccc3c(c2)OCO3)[C@@H](C(=O)O)[C@@H]1c1ccc(OC)cc1 | inactive | –
28 | CC(C)C[C@H](NC(=O)[C@H](CCc1ccccc1)NC(=O)CN1CCOCC1)C(=O)N[C@@H](Cc1ccccc1)C(=O)N[C@@H](CC(C)C)C(=O)[C@@]1(C)CO1 | 13.7 µM (active) | –
29 | Cc1nc(Nc2ncc(C(=O)Nc3c(C)cccc3Cl)s2)cc(N2CCN(CCO)CC2)n1 | 21.7 µM (active) | –
30 | c1nc2nc(Nc3ccc(N4CCOCC4)cc3)nc(NC3CCCCC3)c2[nH]1 | inactive | –
31 | CCCCc1oc2ccccc2c1C(=O)c1cc(I)c(OCCN(CC)CC)c(I)c1 | 70.8 µM (active) | –
32 | NC(=O)Nc1cc(-c2cccc(F)c2)sc1C(=O)NC1CCCNC1 (configuration not stated) | 5.44 µM (active) | –

From PubChem BioAssay AID1345085 (National Center for Advancing Translational Sciences (NCATS), 2018)
